{
  "source": "PubChem BioAssay (NCI)",
  "note": "The panel holds about 83,000 compounds, 20% with a hit somewhere; the sample as a whole holds those more often.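 Cells were grown in 96-well plates and exposed to the test compound at a single concentration for 48 hours; results are reported as percent growth, with values below 10 considered active.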 The source made the active and inactive calls.",
  "data": [
    {"tested_on": "MDA-MB-468 breast", "test": "NCI-60 one-dose screen, 48 h (100 = growth as untreated, 0 = no growth, -100 = all killed)", "conditions": "10 µM unless noted", "values": [
      {"compound": "O=[N+]([O-])c1ccccc1CN1CCCCC1", "growth": "89.3% (inactive)"},
      {"compound": "CC(=O)O[C@H]1[C@@H]2OC(=O)C(CSc3ccccc3)[C@@H]2C[C@H]2O[C@]2(C)CC/C=C(\\C)CCC[C@@H]1C", "note": "(some centres not stated)", "growth": "-10% (active)"},
      {"compound": "Cn1ccnc1C(=O)/C=C/c1ccc(C(=O)Nc2c(F)c(F)c(F)c(F)c2F)cc1", "growth": "-16.7% (active)"},
      {"compound": "COC(=O)c1cc(=O)nc(N/N=C/c2ccc(C)cc2)s1", "growth": "110% (inactive)"},
      {"compound": "O=[N+]([O-])c1ccc(NC(c2ccccc2)c2ccc3cccnc3c2O)cc1", "note": "(configuration not stated)", "growth": "-28.9% (active)"},
      {"compound": "CCCCCCCC/C=C\\CCCCCCCCOc1cccc(CC(=O)NCC[N+]2(C)CCOCC2)c1", "growth": "86% (inactive)"},
      {"compound": "O=C(C(=O)N1CCOCC1)c1cn(CCCn2cc(C(=O)C(=O)N3CCOCC3)c3ccccc32)c2ccccc12", "growth": "109% (inactive)"},
      {"compound": "S=C(Nc1ccccc1)c1ccccn1", "growth": "101% (inactive)"},
      {"compound": "CC(C)=CC(=O)OCC(=O)O[C@@H]1C[C@]2(C(C)C)O[C@@]1(C)[C@@H]1CC[C@@H](C)[C@H]1[C@@H]2OC(=O)/C=C/c1ccccc1", "growth": "64.3% (inactive)"},
      {"compound": "C=C1CC[C@@H]2[C@](C)(COC(C)=O)[C@H](OC(C)=O)CC[C@@]2(C)[C@@H]1CC(Nc1ccc(S(=O)(=O)Nc2ccc(Cl)nn2)cc1)C1=CCOC1=O", "note": "(some centres not stated)", "growth": "-32.3% (active)"},
      {"compound": "C=CCn1c(SCC(=O)Nc2ccc(C(=O)/C=C/c3ccc(Cl)cc3)cc2)nnc1-c1ccc(Br)cc1", "growth": "79.1% (inactive)"},
      {"compound": "Cn1ccnc1C(=O)/C=C/c1ccc(CC(=O)Nc2ccc(S(F)(F)(F)(F)F)cc2)cc1", "growth": "-22.9% (active)"}
    ]}
  ]
}
